From PubChem BioAssay (NCATS)
“And” between values parts separate entries of the source, which are not always exact repeats. Equal values may be shown once. Results filed as inconclusive are left out. A number with no mark means an inactive call. The source made the active and inactive calls. The call rests on the fitted dose curve; in most records, active means well fitted curve in the direction sought with a large enough effect; inconclusive means small, poorly fitted or top-dose-only effect, or another doubt; inactive means no such curve, though single readings can be large; an effect the other way counts as inactive or inconclusive.

Tested on: not listed separately
Experiment: qHTS to identify inhibitors of the type 1 interferon - major histocompatibility complex class I in skeletal muscle: primary screen against the NCATS Mechanism Interrogation Plate v5.0 (MIPE) Libary (AID 1347411);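 further: plate controls were vehicle for no effect and reference inhibitor for full effect; nearly all actives have a fitted effect of over 65% in size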
Conditions: iHSKM cells + IFN-b, HiBiT-tagged MHC-I luminescence, 24 h; series mostly up to 45.8 µM; activity change, negative = inhibition: at the top concentration
Summary of the method: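 Seed engineered human myoblasts (HLA-B HiBit) in medium without dexamethasone containing 4 ng/ml IFN-beta; after 1 hr add compound titrations (top 46 uM final). Incubate 24 hrs at 37 C, lyse 10 min with HiBiT reagent, read luminescence.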

Structure (SMILES)	activity change, negative = inhibition
CCC(=O)OCC(=O)C1(OC(=O)CC)C(C)CC2C3CCC4=CC(=O)C=CC4(C)C3(F)C(O)CC21C (configuration not stated)	-24.4%
N#C/C(=C1/Nc2ccccc2S1)c1ccnc(OCc2ccc(CN3CCOCC3)cc2)n1	-28.2%
CN(C(=O)CNC(=O)/C=C/c1cccc(Cl)c1)C1CCS(=O)(=O)CC1	-5.66%
CO[C@H]1/C=C/O[C@@]2(C)Oc3c(C)c(O)c4c(O)c(c5c(c4c3C2=O)=NC2(CCN(CC(C)C)CC2)N=5)NC(=O)/C(C)=C/C=C/[C@H](C)[C@H](O)[C@@H](C)[C@@H](O)[C@@H](C)[C@H](OC(C)=O)[C@@H]1C	-7.8%
C[C@@H](O)[C@@H]1NC(=O)[C@H](CCCCN)NC(=O)[C@@H](Cc2c[nH]c3ccccc23)NC(=O)[C@H](Cc2ccccc2)NC(=O)[C@@H](NC(=O)[C@H](N)Cc2ccccc2)CSSC[C@@H](C(=O)N[C@H](CO)[C@@H](C)O)NC1=O	3.37% [at 15.5 µM]

Tested on: not listed separately
Experiment: Primary qHTS for inhibitors of nuclear receptor binding SET domain protein 2 (NSD2) in an isogenic RCH-ACV NSD2 p.E1099K mutant (9B) (AID 1645876); further: nearly all actives have a fitted effect of over 70% in size; further: potency means the concentration at half of the fitted maximal effect; on activity change, negative = viability loss: on the % scale 0 is the no-effect control and ±100 the full control effect
Conditions: RCH-ACV NSD2 E1099K (9B) viability, CellTiter-Glo, 72 h; series mostly up to 44.9 µM; activity change, negative = viability loss: at the top concentration; outcome: at the top concentration

Structure (SMILES)	Potency	activity change, negative = viability loss
CN(C)Cc1ccc(S(=O)(=O)n2ccc(/C=C/C(=O)NO)c2)cc1	1.86 µM (active)	–
CO[C@@H]1[C@@H](O)[C@H](O)[C@@H](n2c3c(Cl)cccc3c3c4c(c5c6cccc(Cl)c6[nH]c5c32)C(=O)NC4=O)O[C@H]1CO	0.934 µM (active)	–
CN(C)CCOc1ccc(-c2nc(-c3ccc4c(c3)CC/C4=N\O)c(-c3ccncc3)[nH]2)cc1	16.6 µM (active)	–
CCS(=O)(=O)Nc1ccc(Oc2ccc(F)cc2F)c(-c2cn(C)c(=O)c3[nH]ccc23)c1	0.0132 µM (active)	–
COc1cc(=C2C=c3ccccc3=N2)[nH]/c1=C/c1[nH]c(C)cc1C	–	-98.5%
CC#CC(=O)N1CC[C@@H](n2c(=O)n(-c3ccc(Oc4ccccc4)cc3)c3c(N)ncnc32)C1	6.61 µM (active)	–
Cc1cc(O)c(-c2ccc([C@@H](C)CN)cc2)c2c1[nH]c(=O)c1sccc12	–	-16.6%
NC(=O)c1cnc2[nH]ccc2c1NC1C2CC3C[C@H]1CC(O)(C3)C2 (some centres not stated)	9.34 µM (active)	–
COc1cc(N2CCN(C)CC2)ccc1Nc1ncc2c(n1)N(C)c1ccccc1C(=O)N2C	2.35 µM (active)	–
CN1CCN(c2ccc(Nc3ncc4cc(C#N)c(=O)n(C5CCCC5)c4n3)cc2)CC1	0.59 µM (active)	–
C=C1/C(=C\C=C2/CCC[C@]3(C)[C@@H]([C@H](C)CCCC(C)(C)O)CC[C@@H]23)C[C@@H](O)C[C@@H]1O	20.9 µM (active) and 18.6 µM (active)	–
O=c1cc(N2CCOCC2)oc2c(-c3ccc4c(c3)OCCO4)csc12	0.59 µM (active)	–
CC/C(=C(/c1ccc(O)cc1)c1ccc(OCCNC)cc1)c1ccccc1	33.2 µM (active)	–
CCC(=C/[C@H](C)C/C=C/C(C)=C/[C@@H](C)C(=O)[C@@H](C)[C@H](O)[C@@H](C)C/C(C)=C/C(=O)O)/C=C/[C@@H]1OC(=O)C=C[C@@H]1C	0.0042 µM (active)	–
O=C(CCc1ccc(O)cc1)c1c(O)cc(O)cc1O[C@@H]1O[C@H](CO)[C@@H](O)[C@H](O)[C@H]1O	–	9.55%

Tested on: not listed separately
Experiment: Primary qHTS for inhibitors of nuclear receptor binding SET domain protein 2 (NSD2) in an RCH-ACV wild type WT cells (2C) (AID 1645877); further: nearly all actives have a fitted effect of over 70% in size; further: potency means the concentration at half of the fitted maximal effect; on activity change, negative = cell killing: on the % scale 0 is the no-effect control and ±100 the full control effect
Conditions: RCH-ACV (leukaemia line) NSD2 WT (2C) viability, CellTiter-Glo, 72 h; series mostly up to 44.9 µM; activity change, negative = cell killing: at the top concentration; outcome: at the top concentration

Structure (SMILES)	Potency	activity change, negative = cell killing
CN(C)Cc1ccc(S(=O)(=O)n2ccc(/C=C/C(=O)NO)c2)cc1	1860 nM (active)	–
CO[C@@H]1[C@@H](O)[C@H](O)[C@@H](n2c3c(Cl)cccc3c3c4c(c5c6cccc(Cl)c6[nH]c5c32)C(=O)NC4=O)O[C@H]1CO	525 nM (active)	–
CN(C)CCOc1ccc(-c2nc(-c3ccc4c(c3)CC/C4=N\O)c(-c3ccncc3)[nH]2)cc1	10500 nM (active)	–
CCS(=O)(=O)Nc1ccc(Oc2ccc(F)cc2F)c(-c2cn(C)c(=O)c3[nH]ccc23)c1	7.4 nM (active)	–
COc1cc(=C2C=c3ccccc3=N2)[nH]/c1=C/c1[nH]c(C)cc1C	–	-97.5%
CC#CC(=O)N1CC[C@@H](n2c(=O)n(-c3ccc(Oc4ccccc4)cc3)c3c(N)ncnc32)C1	16600 nM (active)	–
N#CCC1(n2cc(-c3ncnc4[nH]ccc34)cn2)CN(C2CCN(C(=O)c3ccnc(C(F)(F)F)c3F)CC2)C1	18600 nM (active)	–
Cc1cc(O)c(-c2ccc([C@@H](C)CN)cc2)c2c1[nH]c(=O)c1sccc12	–	-30.4%
NC(=O)c1cnc2[nH]ccc2c1NC1C2CC3C[C@H]1CC(O)(C3)C2 (some centres not stated)	9340 nM (active)	–
COc1cc(N2CCN(C)CC2)ccc1Nc1ncc2c(n1)N(C)c1ccccc1C(=O)N2C	2350 nM (active)	–
CN1CCN(c2ccc(Nc3ncc4cc(C#N)c(=O)n(C5CCCC5)c4n3)cc2)CC1	525 nM (active)	–
O=c1cc(N2CCOCC2)oc2c(-c3ccc4c(c3)OCCO4)csc12	590 nM (active)	–
CCC(=C/[C@H](C)C/C=C/C(C)=C/[C@@H](C)C(=O)[C@@H](C)[C@H](O)[C@@H](C)C/C(C)=C/C(=O)O)/C=C/[C@@H]1OC(=O)C=C[C@@H]1C	4.2 nM (active)	–

Molecular target: Glutathione peroxidase 1 (Homo sapiens) (UniProt P07203)
Sequence (P07203 whole entry, looked up): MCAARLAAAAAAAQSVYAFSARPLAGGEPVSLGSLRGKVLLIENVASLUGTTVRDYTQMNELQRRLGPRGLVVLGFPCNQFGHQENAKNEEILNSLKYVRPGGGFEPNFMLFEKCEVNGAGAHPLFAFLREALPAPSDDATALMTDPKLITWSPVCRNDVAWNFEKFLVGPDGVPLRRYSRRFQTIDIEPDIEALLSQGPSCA
Experiment: Primary qHTS Assay for Inhibitors of Recombinant Selenoprotein Glutathione Peroxidase 1 (GPX1) (AID 1845191); further: nearly all actives have a fitted effect of over 65% in size; on activity, negative = inhibition: on the % scale 0 is the no-effect control and ±100 the full control effect
Conditions: recombinant GPX1, GR-coupled NADPH fluorescence, 15 min; series mostly up to 48.8 µM; activity, negative = inhibition: at the top concentration; outcome: at the top concentration
Summary of the method: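 GR-coupled readout: NADPH consumption tracked by fluorescence, ex 340/em 450 nm, at t=0 and after 15 min at RT. Final mix 10 nM GPX1, 1 mM GSH, 0.5 mM CHP, 0.5 mM NADPH, 100 nM GR, 0.01% BSA, following 30 min enzyme–compound preincubation.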

Structure (SMILES)	activity, negative = inhibition	Potency	outcome
CN(C)Cc1ccc(S(=O)(=O)n2ccc(/C=C/C(=O)NO)c2)cc1	0.253%	–	–
CO[C@@H]1[C@@H](O)[C@H](O)[C@@H](n2c3c(Cl)cccc3c3c4c(c5c6cccc(Cl)c6[nH]c5c32)C(=O)NC4=O)O[C@H]1CO	1.47%	–	–
OCCOc1ccc(/C(=C(/CCCl)c2ccccc2)c2ccccc2)cc1	–	inactive	–
O=C(Nc1cnccc1Cl)N1CCN(Cc2ccc3c(c2)OC(F)(F)O3)CC1	–	–	inactive
CN(C)CCOc1ccc(-c2nc(-c3ccc4c(c3)CC/C4=N\O)c(-c3ccncc3)[nH]2)cc1	–	–	inactive
COC(=O)N(CC(=O)O)Cc1cccc(OCc2nc(-c3ccc(Cl)cc3)oc2C)c1	–	–	inactive
COc1ccc(S(=O)(=O)NCc2ccc(C(=O)NCCc3ccc(Cl)cn3)cc2)cc1	–	–	inactive
CN1C[C@@H]2c3ccccc3Oc3ccc(Cl)cc3[C@H]2C1	–	–	inactive
NC(=S)N/N=C/c1ncccc1N	–	–	inactive
CCS(=O)(=O)Nc1ccc(Oc2ccc(F)cc2F)c(-c2cn(C)c(=O)c3[nH]ccc23)c1	-17.5%	–	–
C[C@H]1CN(C2COC2)CCN1c1ccc(Nc2cc(-c3ccnc(N4CCn5c(cc6c5CC(C)(C)C6)C4=O)c3CO)cn(C)c2=O)nc1	–	–	inactive
COc1cc(=C2C=c3ccccc3=N2)[nH]/c1=C/c1[nH]c(C)cc1C	1.7%	–	–
C[C@@H]1Cc2c([nH]c3ccccc23)[C@@H](c2c(F)cc(/C=C/C(=O)O)cc2F)N1CC(C)(C)F	-0.468%	–	–
Cc1cc(Oc2ccc3nc(COc4ccc(CC5SC(=O)NC5=O)cc4)n(C)c3c2)cc(C)c1N (configuration not stated)	–	–	inactive
CC#CC(=O)N1CC[C@@H](n2c(=O)n(-c3ccc(Oc4ccccc4)cc3)c3c(N)ncnc32)C1	–	–	inactive
Cc1cc(O)c(-c2ccc([C@@H](C)CN)cc2)c2c1[nH]c(=O)c1sccc12	–	–	inactive
CCC(=O)OCC(=O)C1(OC(=O)CC)C(C)CC2C3CCC4=CC(=O)C=CC4(C)C3(F)C(O)CC21C (configuration not stated)	–	–	inactive
N#C/C(=C1/Nc2ccccc2S1)c1ccnc(OCc2ccc(CN3CCOCC3)cc2)n1	-15.8%	–	–
NC(=O)c1cnc2[nH]ccc2c1NC1C2CC3C[C@H]1CC(O)(C3)C2 (some centres not stated)	–	–	inactive
CN(C(=O)CNC(=O)/C=C/c1cccc(Cl)c1)C1CCS(=O)(=O)CC1	–	–	inactive
COc1cc(N2CCN(C)CC2)ccc1Nc1ncc2c(n1)N(C)c1ccccc1C(=O)N2C	–	–	inactive
CN1CCN(c2ccc(Nc3ncc4cc(C#N)c(=O)n(C5CCCC5)c4n3)cc2)CC1	–	–	inactive
C=C1/C(=C\C=C2/CCC[C@]3(C)[C@@H]([C@H](C)CCCC(C)(C)O)CC[C@@H]23)C[C@@H](O)C[C@@H]1O	–	inactive	–
O=c1cc(N2CCOCC2)oc2c(-c3ccc4c(c3)OCCO4)csc12	–	–	inactive
CO[C@H]1/C=C/O[C@@]2(C)Oc3c(C)c(O)c4c(O)c(c5c(c4c3C2=O)=NC2(CCN(CC(C)C)CC2)N=5)NC(=O)/C(C)=C/C=C/[C@H](C)[C@H](O)[C@@H](C)[C@@H](O)[C@@H](C)[C@H](OC(C)=O)[C@@H]1C	–	–	inactive
CC/C(=C(/c1ccc(O)cc1)c1ccc(OCCNC)cc1)c1ccccc1	–	–	inactive
C[C@@H](O)[C@@H]1NC(=O)[C@H](CCCCN)NC(=O)[C@@H](Cc2c[nH]c3ccccc23)NC(=O)[C@H](Cc2ccccc2)NC(=O)[C@@H](NC(=O)[C@H](N)Cc2ccccc2)CSSC[C@@H](C(=O)N[C@H](CO)[C@@H](C)O)NC1=O	-1.56% [at 27.7 µM]	–	–
CCC(=C/[C@H](C)C/C=C/C(C)=C/[C@@H](C)C(=O)[C@@H](C)[C@H](O)[C@@H](C)C/C(C)=C/C(=O)O)/C=C/[C@@H]1OC(=O)C=C[C@@H]1C	-3.57%	–	–
O=C(CCc1ccc(O)cc1)c1c(O)cc(O)cc1O[C@@H]1O[C@H](CO)[C@@H](O)[C@H](O)[C@H]1O	–	inactive	–
